Measured values: PubChem BioAssay (NCI)
This is part of a sample that, as a whole, favours compounds with a hit. Of some 83,000 tested, about 20% had one in any assay.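 Results are percent growth after 48 hours of single-concentration exposure. 100 means growth as in untreated cells, lower positive values show inhibition; negative values down to -100 show cell death.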 Calls of active or inactive are those of the source. Rule for the calls: active = growth percent below 10; inactive = the rest.

The compounds below were run on RXF 393 renal (assay: NCI-60 one-dose screen, 48 h (100 = growth as untreated, 0 = no growth, -100 = all killed)). Settings: 10 µM.

SMILES	growth
Cc1c(O)cnc2nn(-c3ccccc3)c(=N)n12	111% (inactive)
CC[N+](C)(CC)CCO	88.5% (inactive)
CCOC(=O)C/C(C)=N\O	113% (inactive)
COc1cc(CCN=Cc2ccccc2O)c([N+](=O)[O-])cc1OC	111% (inactive)
O=[N+]([O-])c1ccc(CO)cc1	97.9% (inactive)
O=C(Nc1ccccc1C(=O)NCC1CC1)c1cccs1	98.9% (inactive)
COc1cc(CN)ccc1O	95% (inactive)
N#CC(=Nc1cccc(F)c1)C1=C(O)c2ccccc2C1=O	88.9% (inactive)
CC(=O)OCC1OC(OC2=C(CC=C(C)C)C(=O)c3ccccc3C2=O)C(OC(C)=O)C(OC(C)=O)C1OC(C)=O (centres undefined)	61.1% (inactive)
O=[N+]([O-])c1ccccc1S(=O)c1ccccc1[N+](=O)[O-]	111% (inactive)
CC(=O)OCC1CCCO1 (centres undefined)	103% (inactive)
CC(C(=O)O)(C1CCCCC1)C1(O)CCCCC1 (centres undefined)	99.1% (inactive)
COc1cc(/C=C/C(=O)c2ccccc2)cc(OC)c1OC	73.2% (inactive)
O=C1OC(c2ccc(F)cc2)CC1CN1CCOCC1 (centres undefined)	111% (inactive)
OC1OC(COC(c2ccccc2)(c2ccccc2)c2ccccc2)C(O)C(O)C1O (centres undefined)	95.8% (inactive)
O=C(NCCNC(=O)c1ccc(Cl)cc1Cl)c1ccc(Cl)cc1Cl	95% (inactive)
CC(C)(N)COS(=O)(=O)O	110% (inactive)
C=CCCCCCCCCCOC(C)=O	103% (inactive)
O=C(NCc1ccco1)Nc1c(Cl)cc(Cl)cc1Cl	107% (inactive)
CCOC(=O)C1=C(Nc2ccc(Br)cc2)C(=O)N(CC)C1	92.9% (inactive)

SMILES	growth
CN(C)c1ccc(C(c2ccc(O)cc2)c2ccc(N(C)C)cc2)cc1	112% (inactive)
S=C1NCc2cncnc2N1	105% (inactive)
C/C(=N\NC(=O)c1ccccc1N)c1ccccc1O	74.9% (inactive)
CC(C)(C)n1nc(C2CC2)c(Br)c1NC(=O)c1ccccc1F	114% (inactive)
O=C(O)CCC(NC(=O)OCc1ccccc1)C(=O)O (centres undefined)	109% (inactive)
Nc1ccccc1SC(CC(=O)c1ccccc1)c1c(Cl)cccc1Cl (centres undefined)	86.8% (inactive)
O=C(O)CSCSCC(=O)O	97% (inactive)
NC(CSC(c1ccccc1)(c1ccccc1)c1ccccc1)C(=O)O (centres undefined)	3.38% (active)
CCCCC1C(=O)N(c2ccccc2)N(c2ccccc2)C1=O	116% (inactive)
CCCC[P+](c1ccccc1)(c1ccccc1)c1ccccc1	102% (inactive)
CC(CN1CCCCC1)NC(=O)c1scnc1-c1ccccc1 (centres undefined)	101% (inactive)
COc1ccc(C(=O)C(Br)C(Br)C(=O)O)cc1 (centres undefined)	106% (inactive)
CCOC(=O)c1coc(C(=O)OCC)c1C(=O)OCC	123% (inactive)
O=C(OCC(O)C1OC(c2ccccc2)OC(COC(=O)c2ccccc2)C1O)c1ccccc1 (centres undefined)	96.3% (inactive)
COc1ccc(/C(C#N)=C2C=C/C(=N/O)c3ccccc3\2)cc1	53.9% (inactive)
Nc1ccc(N)c([N+](=O)[O-])c1	107% (inactive)
Cc1ccccc1C1N=C2Oc3ccccc3C=C2C(=O)N1 (centres undefined)	-4.6% (active)
O=C(Nc1ccccc1)OCCc1ccccc1	93.3% (inactive)
Cc1cc(/C=C/c2ccc3cc(N(C)C)ccc3[n+]2C)c(C)n1-c1ccccc1	-96.2% (active)
